# Experimental data taken from the supplement of paper PMC9801561.
# ± gives the standard deviation of the averaged measurements.
# Legend:
# [1] = system: Escherichia coli Nissle 1917; assay: area under OmniLog respiration curve over 48 h (OmniLog units x h); higher = more growth / nutrient utilisation; extreme values may be limits of the assay; details: incubation: 48 h, 37 °C
# [2] = system: Escherichia coli Nissle 1917; assay: DuctApe activity index of respiration/growth curve (0 no growth to 9 maximum) (index 0-9); higher = more growth / nutrient utilisation, active = 3 or more; extreme values may be limits of the assay; details: incubation: 48 h, 37 °C
# [3] = nutrient role: C-Source, carbohydrate
# [4] = nutrient role: sole phosphorus source (pyruvate carbon)
# [5] = nutrient role: C-Source, carboxylic acid
# [6] = nutrient role: sole sulfur source (pyruvate carbon)
# [7] = nutrient role: sole nitrogen source (pyruvate carbon)
# [8] = nutrient role: C-Source, alcohol
# 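Throughout, for DuctApe activity index of respiration/growth curve (0 no growth to 9 maximum): biolog PM4 phosphorus and sulfur plates, tetrazolium violet dye reduction read in the OmniLog every 15 min, kinetic curves scored by DuctApe, each plate run in triplicate.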
compound,measurement,setting,value
OC[C@@H](O)C(O)[C@H](O)CO [D-Arabitol],area under OmniLog respiration curve,[1]; [3],4.72
same,DuctApe activity index,[2]; [3],0 (inactive)
Cc1cn([C@H]2C[C@H](OP(=O)(O)O)[C@@H](CO)O2)c(=O)[nH]c1=O [Thymidine 3`-Monophosphate],area under OmniLog respiration curve,[1]; [4],8940 ± 450
same,DuctApe activity index,[2]; [4],8.67 (active)
CCC(=O)O [Propionic acid],area under OmniLog respiration curve,[1]; [5],7450 ± 300
same,DuctApe activity index,[2]; [5],8 (active)
N[C@@H](CSC[C@H](N)C(=O)O)C(=O)O [Lanthionine],area under OmniLog respiration curve,[1]; [6],7490 ± 330
same,DuctApe activity index,[2]; [6],8 (active)
OC[C@H]1O[C@H](O[C@H]2O[C@H](CO)[C@@H](O)[C@H](O)[C@H]2O)[C@H](O)[C@@H](O)[C@@H]1O [D-Trehalose],area under OmniLog respiration curve,[1]; [3],8920 ± 460
same,DuctApe activity index,[2]; [3],8.67 (active)
OC1OC[C@@H](O)[C@@H](O)[C@@H]1O (stereo partly drawn) [D-Arabinose],area under OmniLog respiration curve,[1]; [3],2440 ± 230
same,DuctApe activity index,[2]; [3],4 (active)
NCCCC[C@@H](N)C(=O)O [D-Lysine],area under OmniLog respiration curve,[1]; [7],23.1 ± 23
same,DuctApe activity index,[2]; [7],0.667 (inactive)
O=C(O)CC[C@@H](C(=O)O)N1C(=O)c2ccccc2C1=O [N-Phthaloyl-L-Glutamic acid],area under OmniLog respiration curve,[1]; [7],4540 ± 1100
same,DuctApe activity index,[2]; [7],6 (active)
O=C(O)c1ccc(O)cc1 [4-Hydroxybenzoic acid],area under OmniLog respiration curve,[1]; [5],4.72
same,DuctApe activity index,[2]; [5],0 (inactive)
NC=O [Formamide],area under OmniLog respiration curve,[1]; [7],38.4 ± 58
same,DuctApe activity index,[2]; [7],0 (inactive)
N[C@@H](Cc1ccc(OP(=O)(O)O)cc1)C(=O)O [O-Phospho-L-Tyrosine],area under OmniLog respiration curve,[1]; [4],8920 ± 320
same,DuctApe activity index,[2]; [4],8.67 (active)
OC[C@H]1O[C@H](OC[C@H]2O[C@H](OC[C@H]3O[C@H](O[C@]4(CO)O[C@H](CO)[C@@H](O)[C@@H]4O)[C@H](O)[C@@H](O)[C@@H]3O)[C@H](O)[C@@H](O)[C@H]2O)[C@H](O)[C@@H](O)[C@H]1O [Stachyose],area under OmniLog respiration curve,[1]; [3],433 ± 380
same,DuctApe activity index,[2]; [3],1.33 (inactive)
OC[C@H]1O[C@@H](Oc2ccc(O)cc2)[C@H](O)[C@@H](O)[C@@H]1O [Arbutin],area under OmniLog respiration curve,[1]; [3],4.72
same,DuctApe activity index,[2]; [3],0 (inactive)
O=P1(O)OP(=O)(O)OP(=O)(O)O1 [Trimetaphosphate],area under OmniLog respiration curve,[1]; [4],9730 ± 800
same,DuctApe activity index,[2]; [4],9 (active)
O=C(CO)CO [Dihydroxyacetone],area under OmniLog respiration curve,[1]; [8],6280 ± 820
same,DuctApe activity index,[2]; [8],7 (active)
OC[C@H]1O[C@H](O[C@H]2[C@H](O)[C@@H](O)[C@H](O)O[C@@H]2CO)[C@H](O)[C@@H](O)[C@@H]1O [Maltose],area under OmniLog respiration curve,[1]; [3],7970 ± 810
same,DuctApe activity index,[2]; [3],7.67 (active)
O=c1cc[nH]c(=O)[nH]1 [Uracil],area under OmniLog respiration curve,[1]; [7],103 ± 170
same,DuctApe activity index,[2]; [7],0 (inactive)
OC[C@H]1OC(O)[C@H](O)[C@@H](O)[C@H]1O (stereo partly drawn) [D-Galactose],area under OmniLog respiration curve,[1]; [3],7350 ± 520
same,DuctApe activity index,[2]; [3],7.67 (active)
O[C@@H]1[C@@H](O)[C@@H](O)CO[C@H]1O [L-Arabinose],area under OmniLog respiration curve,[1]; [3],8240 ± 430
same,DuctApe activity index,[2]; [3],8 (active)
